aSyn 5UTR act: Activators via SNCA 5'UTR binding, MLPCN | alpha-synuclein 5'UTR reporter, activators screen | activity score, % (tested at 7.5 µM), hits read low | hit rate 7.1% among 300,000 | AID 1814, 2009; in the data active = activity score below about -60%
Active calls of the source: *. These entries were drawn from the full list.

SMILES	aSyn 5UTR act
Clc1ccccc1CSc1cc2c(nn1)-c1ccccc1CC2	-132*
O=C1NC(=O)/C(=C\c2ccc(Oc3cnccn3)cc2)S1	-191*
Nc1nc2ccccc2n1/N=C/c1ccc(-c2ccccc2)o1	-191*
O=C(c1cc(-c2ccc(Cl)c(Cl)c2)on1)N1CCOCC1	-151*
COc1ccc(N=c2cc(-c3ccc(O)cc3)oc3ccccc23)cc1	-62*
N/C(=N\OC(=O)COc1cc(Cl)c(Cl)cc1Cl)c1ccccn1	-150*
Clc1ccc(-c2nnc(SCc3ccon3)o2)c(Cl)c1	-69*
COc1cc(Cl)ccc1OCc1cc(C(=O)N2C[C@H]3CC[C@H]2C3)no1	-130*
COc1ccc(N=C2C(=Nc3ccc(OC)cc3)N(c3ccc(N(C)C)cc3)C(=S)N2c2ccc(OC)cc2)cc1	99
CC1=NC(=O)C(N=Nc2ccccc2)N1c1ccccc1 (stereo unspecified)	-109*
CC(C)CCSc1nc(N2CCOCC2)c2c(c1C#N)CC(C)(C)OC2	58
CCc1ccc(NC(=S)Nc2ccc3cn[nH]c3c2)cc1	-196*
CC1CCc2c(sc(NC(=O)c3nc4ncccn4n3)c2C#N)C1 (stereo unspecified)	-148*
Cc1sc(NC(=O)c2cccs2)nc1-c1ccccc1	-199*
CC(C)(C)NC(=O)NCCc1ccccc1	-95*
Cc1cc(NC(=O)CSc2nc3c(cc2C#N)CCCC3)no1	-74*
c1ccc2cc(-c3csnn3)ccc2c1	-74*
Oc1ccc(/C(Cc2ccc3ccccc3n2)=N\Nc2ccccc2)c(O)c1	-90*
COc1ccc(OC(=O)c2c(C)nn(-c3ccccc3)c2C)cc1	-103*
CCCN1C(=O)S/C(=C\c2ccc(N3CCOCC3)o2)C1=O	-94*
Cc1cccc(NC(=O)Nc2cc(C)on2)c1	-73*
CCn1cc(Cl)c(C(=O)Nc2nccs2)n1	-82*
COc1ccc(O)c(/C=N/NC(=S)Nc2cccc(S(=O)(=O)N(C)C)c2)c1	74
O=C(Nc1ccc(Cl)cc1F)c1cccc2ccccc12	-63*
COc1ccc2c(c1)c(/C=N/Nc1nc3ccccc3[nH]1)c(C)n2C	-115*
SMILES	aSyn 5UTR act
CN(Cc1cccs1)C(=O)Cc1csc(-c2ccccc2)n1	-116*
CN(C)/C=C(\C#N)C(=O)Nc1ccc(F)cc1	-96*
Cc1ccc(NC(=O)NCc2cccn2C)cc1C	-124*
Cc1ccc(NC(=O)CSc2ncc3ccccn23)cc1	-67*
CCCOC(=O)c1ccc(NC(=O)c2ccoc2C)cc1	-154*
CCCS/C(N)=N/N=C/c1ccccc1O	-198*
CC(C)c1ccc(CNc2ncccn2)cc1	-128*
Cc1ccc2c(c1)sc(=NC(=O)c1cccs1)n2C	85
Oc1[nH]c2ccccc2c1C=Nc1ccc2c(c1)OCO2	-285*
O=C(Nc1ccccc1)c1ccccc1O	-151*
S=C(N/N=C/c1ccccc1Cl)Nc1ccccc1	-106*
Cc1ccc(NC(=O)c2ccc(=O)[nH]n2)cc1C	-102*
Cc1c(C(=O)Nc2cccc(Cl)c2)c2ccccn2c1CCc1ccncc1	-103*
Cc1ccc(Nc2ncnc3c2oc2ccccc23)cc1	-114*
Cc1ccc2[nH]c(C(=O)Nc3ccc(F)cc3)cc2c1	-142*
Cc1nc(SCC(=O)c2cccs2)c2oc3ccccc3c2n1	-134*
N#C/C(=C\C=C\c1ccccc1[N+](=O)[O-])C(=O)NC1CCCCC1	-132*
O=C(CNc1ccccc1)N/N=C/c1c(O)ccc2ccccc12	69
CC(C)(C)C(=O)N1CCN(c2nc3ccccc3s2)CC1	-119*
O=C(NC(=S)Nc1ccc2c(c1)OCO2)c1ccc(Cl)cc1	-143*
COCCN=C1NN=C(c2ccc(C)c([N+](=O)[O-])c2)CS1	-108*
O=C(Nc1ccccc1O)c1c(O)c2c([nH]c1=O)CCCC2	-182*
O=C(N=C1c2ccccc2CN1c1ccccc1)c1cccc([N+](=O)[O-])c1	-123*
Cc1cc(C)n(-c2ccc(C(=O)NC3=NCCS3)cc2)n1	-110*
C#C[C@]1(O)CC[C@H]2[C@@H]3CCc4cc(OC5CCCC5)ccc4[C@H]3CC[C@@]21C	-75*
SMILES	aSyn 5UTR act
Cc1cc2nn(-c3cccc4ccccc34)nc2cc1N	-180*
Nc1c(C(=O)Nc2ccc3c(c2)OCCO3)nnn1Cc1cccc(Br)c1	-163*
Cc1cc(C)c2ccc(N)nc2c1O	65
Cc1cc2n(n1)C(c1ccc(N(C)C)cc1)Nc1ccccc1-2 (stereo unspecified)	-156*
CCn1c(C)nc2cc(C(=O)N/N=C/c3ccccc3C)ccc21	-142*
c1ccc(-c2nnc(-c3ccccn3)s2)nc1	78
CCOC(=O)c1sc(Nc2nc3c(OC)cccc3s2)cc1C	-196*
Fc1cccc(Cl)c1/C=N/Nc1ccccn1	-235*
O=C(/C=C/c1ccccc1)c1ccccn1	-135*
CSc1nc(O)c(N=Nc2ccc(F)cc2F)c(=O)[nH]1	-138*
O=C(Nc1ccc2c(c1)OCO2)N1CCN(c2ncc(C(F)(F)F)cc2Cl)CC1	-104*
CC(=O)Nc1nc(C)c(-c2csc(Nc3cccc([N+](=O)[O-])c3)n2)s1	67
O=C(N/N=C/c1ccc(Cl)c([N+](=O)[O-])c1)c1cnccn1	-72*
O=C(NCCc1ccccc1)c1c[nH]c2c(F)cccc2c1=O	-94*
Cc1cccc(C(=O)NNC(=O)c2ccc(Cl)cc2)c1O	-141*
O=c1cc(COc2ccc(Cl)c(Cl)c2)nc2sccn12	-83*
CCCOc1ccc(C(=O)Nc2ccccc2[N+](=O)[O-])cc1	-401*
CCOc1ccc(C(=O)Nc2ccccc2C(=O)O)cc1	-89*
O=C(Nc1ccc2c(c1)C(=O)OC2)c1ccc(F)cc1F	-63*
COc1ccc(CCNC(=O)c2coc(=O)c(Br)c2)cc1	-63*
CCN(C(=O)c1ccccc1F)c1nc(-c2ccc(OC)cc2)cs1	-199*
Cn1c(C(=O)N2CCc3ccccc3C2)cc2oc3ccccc3c21	-137*
c1ccc(CNc2nc(NCc3ccccc3)c3ccccc3n2)cc1	106
COc1ccccc1-c1nnc(SCC(=O)N2CCOCC2)o1	-85*
COc1cccc(-c2cc(C(=O)N3CCCc4ccccc43)no2)c1	-126*
SMILES	aSyn 5UTR act
Cc1cccn2c(=O)c3cc(C(=O)N4COCC4(C)C)sc3nc12	-97*
CCOc1ccc(/C=N/NC(=O)c2ccoc2C)cc1OC	-110*
Cc1ccn2cc(-c3ccc(Br)cc3)nc2c1	63
Cc1c(NC(=O)c2ccccc2N)cccc1C(=O)O	-155*
Cc1cccc(C(=O)O/N=C(\N)c2ccccn2)c1	70
NC(=O)c1c(NC(=O)c2ccccc2)sc2c1CCc1ccccc1-2	-211*
O=C(NNC(=O)c1ccc(O)cc1O)c1ccc(Cl)cc1	-72*
CC(C)(C)c1ccc(C(=O)Nc2cccc([N+](=O)[O-])c2)cc1	-193*
COC(=O)CSc1nc2ccccn2c(=O)c1C=O	-173*
O=C(C#Cc1ccccc1)c1ccco1	-141*
